# Inconclusive results are not listed. Entries that show only a call come without a potency. Unmarked numbers belong to inactive results. Calls of active or inactive are those of the source. Calls follow the shape of the dose curve; as a rule, active = well fitted curve in the direction sought with a large enough effect; inconclusive = small, poorly fitted or top-dose-only effect, or another doubt; inactive = no such curve, though single readings can be large; an effect the other way counts as inactive or inconclusive.
# Columns and labels:
# MCC-13 = experiment: qHTS assay to identify novel small-molecules to repurpose for Merkel cell carcinoma treatment (AID 1296009); conditions: MCC and control cell lines, CellTiter-Glo viability, 72 h; series mostly up to 46 µM; also: nearly all actives have a fitted effect of over 60% in size
# Outline: (§1)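 qHTS format: cells treated with library compounds in DMSO across 8 (NPC) or 11 (MIPE) concentrations. Readout after 72 hr at 37 degree celsius was CellTiter-Glo luminescence.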
# MCC-26 = experiment: as above; conditions: MCC and control cell lines, CellTiter-Glo viability, 72 h; series mostly up to 46 µM
# Outline: as §1
# MKL-1 = experiment: as above; conditions: MCC and control cell lines, CellTiter-Glo viability, 72 h; series mostly up to 46 µM
# Outline: as §1
# MKL-2 = experiment: as above; conditions: MCC and control cell lines, CellTiter-Glo viability, 72 h; series mostly up to 46 µM
# Outline: as §1
# UISO = experiment: as above; conditions: MCC and control cell lines, CellTiter-Glo viability, 72 h; series mostly up to 46 µM
# Outline: as §1
# WaGa = experiment: as above; conditions: MCC and control cell lines, CellTiter-Glo viability, 72 h; series mostly up to 46 µM
# Outline: as §1
# C33A = experiment: Primary qHTS to identify gynecologic anti-cancer compounds using libraries of approved drugs and bioactive compounds (AID 1345084); conditions: Gynecologic cancer cell panel viability, ATPlite luminescence, 48 h; series mostly up to 57.5 µM; also: nearly all actives have a fitted effect of over 55% in size; also: potency is read from the fitted curve at half-maximal effect
# Outline: (§2)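 Luminescence from the ATPlite ATP-monitoring reagent indicates viable cell number; lower signal means cytotoxicity. Cells received compound 16 h after seeding and were exposed for 48 h across five concentrations.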
# CAOV3 = experiment: as above; conditions: Gynecologic cancer cell panel viability, ATPlite luminescence, 48 h; series mostly up to 57.5 µM
# Outline: as §2
# CASKI = experiment: as above; conditions: Gynecologic cancer cell panel viability, ATPlite luminescence, 48 h; series mostly up to 57.5 µM
# Outline: as §2
# Es-2 = experiment: as above; conditions: Gynecologic cancer cell panel viability, ATPlite luminescence, 48 h; series mostly up to 57.5 µM
# Outline: as §2
# HeLa = experiment: as above; conditions: Gynecologic cancer cell panel viability, ATPlite luminescence, 48 h; series mostly up to 57.5 µM
# Outline: as §2
# Hek293T = experiment: as above; conditions: Gynecologic cancer cell panel viability, ATPlite luminescence, 48 h, control line for the selectivity index; series mostly up to 57.5 µM
# Outline: as §2
# JEG-3 = experiment: as above; conditions: Gynecologic cancer cell panel viability, ATPlite luminescence, 48 h; series mostly up to 57.5 µM
# Outline: as §2
# OV90 = experiment: as above; conditions: Gynecologic cancer cell panel viability, ATPlite luminescence, 48 h; series mostly up to 57.5 µM
# Outline: as §2
# PA-1 = experiment: as above; conditions: Gynecologic cancer cell panel viability, ATPlite luminescence, 48 h; series mostly up to 57.5 µM
# Outline: as §2
# Tov-21-G = experiment: as above; conditions: Gynecologic cancer cell panel viability, ATPlite luminescence, 48 h; series mostly up to 57.5 µM
# Outline: as §2
# Tov112D = experiment: as above; conditions: Gynecologic cancer cell panel viability, ATPlite luminescence, 48 h; series mostly up to 57.5 µM
# Outline: as §2
# [1] = Drug repurposing screens with cells derived from glioblastoma tumor samples (AID 1345199); conditions: GBM patient neurospheres viability, ATP luminescence, 48 h; also: nearly all actives have a fitted effect of over 40% in size; also: potency is read from the fitted curve at half-maximal effect
# Outline: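 Four patient lines of CD133+ GBM neurospheres were screened at several concentrations; hits were retested in those lines plus three slower-growing GBM lines, using 48-hour treatment and ATP-based viability.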
# SKOV3 = experiment: Primary qHTS to identify gynecologic anti-cancer compounds using libraries of approved drugs and bioactive compounds (AID 1345084); conditions: Gynecologic cancer cell panel viability, ATPlite luminescence, 48 h; series mostly up to 57.5 µM; also: nearly all actives have a fitted effect of over 55% in size; also: potency is read from the fitted curve at half-maximal effect
# Outline: as §2
# [2] = at 20 µM (top of the series), tumour line C
# [3] = at 21.2 µM (top of the series), tumour line B
# [4] = at 21.2 µM (top of the series), tumour line D
# [5] = at 21.3 µM (top of the series), tumour line A
# [6] = at 45.9 µM (top of the series), tumour line B
# [7] = at 45.9 µM (top of the series), tumour line D
# [8] = at 46 µM (top of the series), tumour line A
# [9] = at 46.1 µM (top of the series), tumour line C
smiles,measurement,setting,value
CC(=O)[C@@]1(O)CC[C@H]2[C@@H]3C[C@H](C)C4=CC(=O)C=C[C@]4(C)[C@@]3(F)[C@@H](O)C[C@@]21C,outcome,MCC-13,inactive
same,outcome,MCC-26,inactive
same,outcome,MKL-1,inactive
same,outcome,MKL-2,inactive
same,outcome,UISO,inactive
same,outcome,WaGa,inactive
same,outcome,C33A,inactive
same,outcome,CAOV3,inactive
same,outcome,CASKI,inactive
same,outcome,Es-2,inactive
same,outcome,HeLa,inactive
same,outcome,Hek293T,inactive
same,outcome,JEG-3,inactive
same,Potency,OV90,inactive
same,outcome,PA-1,inactive
same,outcome,Tov-21-G,inactive
same,outcome,Tov112D,inactive
same,"activity, negative = cell killing",[1]; [2],-10.6%
same,"activity, negative = cell killing",[1]; [3],4.4%
same,"activity, negative = cell killing",[1]; [4],-1.22%
same,"activity, negative = cell killing",[1]; [5],13.1%
CC[N+](C)(CC)CCOC(=O)C1c2ccccc2Oc2ccccc21,outcome,MCC-13,inactive
same,outcome,MCC-26,inactive
same,outcome,MKL-1,inactive
same,outcome,MKL-2,inactive
same,outcome,UISO,inactive
same,outcome,WaGa,inactive
same,outcome,C33A,inactive
same,outcome,CAOV3,inactive
same,outcome,CASKI,inactive
same,outcome,Es-2,inactive
same,outcome,HeLa,inactive
same,outcome,Hek293T,inactive
same,outcome,JEG-3,inactive
same,Potency,OV90,inactive
same,outcome,PA-1,inactive
same,outcome,Tov-21-G,inactive
same,outcome,Tov112D,inactive
same,"activity, negative = cell killing",[1]; [6],-11.7%
same,"activity, negative = cell killing",[1]; [7],10.5%
same,"activity, negative = cell killing",[1]; [8],-6.39%
same,"activity, negative = cell killing",[1]; [9],-9.49%
O=C(NCN1CCOCC1)c1cnccn1,outcome,MCC-13,inactive
same,outcome,MCC-26,inactive
same,outcome,MKL-1,inactive
same,outcome,MKL-2,inactive
same,outcome,UISO,inactive
same,outcome,WaGa,inactive
same,outcome,C33A,inactive
same,outcome,CAOV3,inactive
same,outcome,CASKI,inactive
same,outcome,Es-2,inactive
same,outcome,HeLa,inactive
same,outcome,Hek293T,inactive
same,outcome,JEG-3,inactive
same,Potency,OV90,inactive
same,outcome,PA-1,inactive
same,outcome,SKOV3,inactive
same,outcome,Tov-21-G,inactive
same,outcome,Tov112D,inactive
same,"activity, negative = cell killing",[1]; [6],-3.93%
same,"activity, negative = cell killing",[1]; [7],-22.6%
same,"activity, negative = cell killing",[1]; [8],-8.03%
same,"activity, negative = cell killing",[1]; [9],-4.53%
Cn1c(=O)c2c(ncn2CCO)n(C)c1=O,outcome,MCC-13,inactive
same,outcome,MCC-26,inactive
same,outcome,MKL-1,inactive
same,outcome,MKL-2,inactive
same,outcome,UISO,inactive
same,outcome,WaGa,inactive
same,outcome,C33A,inactive
same,outcome,CAOV3,inactive
same,outcome,CASKI,inactive
same,outcome,Es-2,inactive
same,outcome,HeLa,inactive
same,outcome,Hek293T,inactive
same,outcome,JEG-3,inactive
same,Potency,OV90,inactive
same,outcome,PA-1,inactive
same,outcome,SKOV3,inactive
same,outcome,Tov-21-G,inactive
same,outcome,Tov112D,inactive
same,"activity, negative = cell killing",[1]; [6],-5.04%
same,"activity, negative = cell killing",[1]; [7],-0.441%
same,"activity, negative = cell killing",[1]; [8],-29%
same,"activity, negative = cell killing",[1]; [9],-21.7%
COc1cc(C(=O)NCCCCCC(=O)O)cc(OC)c1OC,outcome,MCC-13,inactive
same,outcome,MCC-26,inactive
same,outcome,MKL-1,inactive
same,outcome,MKL-2,inactive
same,outcome,UISO,inactive
same,outcome,WaGa,inactive
same,outcome,C33A,inactive
same,outcome,CAOV3,inactive
same,outcome,CASKI,inactive
same,outcome,Es-2,inactive
same,outcome,HeLa,inactive
same,outcome,Hek293T,inactive
same,outcome,JEG-3,inactive
same,Potency,OV90,inactive
same,outcome,Tov-21-G,inactive
same,outcome,Tov112D,inactive
same,"activity, negative = cell killing",[1]; [6],-7.31%
same,"activity, negative = cell killing",[1]; [7],-8.75%
same,"activity, negative = cell killing",[1]; [8],-18.3%
same,"activity, negative = cell killing",[1]; [9],-40.8%
COC(=O)c1ccccc1C(=O)c1ccc(OCCN2CCCCC2)cc1,outcome,MCC-13,inactive
same,outcome,MCC-26,inactive
same,outcome,MKL-1,inactive
same,outcome,MKL-2,inactive
same,outcome,UISO,inactive
same,outcome,WaGa,inactive
same,outcome,C33A,inactive
same,outcome,CAOV3,inactive
same,outcome,CASKI,inactive
same,outcome,Es-2,inactive
same,outcome,HeLa,inactive
same,outcome,Hek293T,inactive
same,outcome,PA-1,inactive
same,outcome,Tov-21-G,inactive
same,outcome,Tov112D,inactive
same,"activity, negative = cell killing",[1]; [6],-26.9%
same,Potency,[1]; tumour line A,7.08 µM (active)
same,Potency,[1]; tumour line C,20.6 µM (active)
same,Potency,[1]; tumour line D,12.6 µM (active)
CCCCCCCC(=O)OCC(O)CO (centres undefined),outcome,MCC-13,inactive
same,outcome,MCC-26,inactive
same,outcome,MKL-1,inactive
same,outcome,MKL-2,inactive
same,outcome,UISO,inactive
same,outcome,WaGa,inactive
same,outcome,C33A,inactive
same,outcome,CAOV3,inactive
same,outcome,CASKI,inactive
same,outcome,Es-2,inactive
same,outcome,HeLa,inactive
same,outcome,Hek293T,inactive
same,outcome,JEG-3,inactive
same,Potency,OV90,3.55 µM (active)
same,outcome,PA-1,inactive
same,outcome,SKOV3,inactive
same,outcome,Tov-21-G,inactive
same,outcome,Tov112D,inactive
same,"activity, negative = cell killing",[1]; [6],-0.0604%
same,"activity, negative = cell killing",[1]; [7],-12.6%
same,"activity, negative = cell killing",[1]; [8],-23.4%
same,"activity, negative = cell killing",[1]; [9],-3.44%
COC(=O)c1cccnc1,outcome,MCC-13,inactive
same,outcome,MCC-26,inactive
same,outcome,MKL-1,inactive
same,outcome,MKL-2,inactive
same,outcome,UISO,inactive
same,outcome,WaGa,inactive
same,outcome,C33A,inactive
same,outcome,CAOV3,inactive
same,outcome,CASKI,inactive
same,outcome,Es-2,inactive
same,outcome,HeLa,inactive
same,outcome,Hek293T,inactive
same,outcome,JEG-3,inactive
same,Potency,OV90,inactive
same,outcome,PA-1,inactive
same,outcome,Tov-21-G,inactive
same,outcome,Tov112D,inactive
same,"activity, negative = cell killing",[1]; [6],-7.13%
same,"activity, negative = cell killing",[1]; [7],-4.81%
same,"activity, negative = cell killing",[1]; [8],-28.2%
same,"activity, negative = cell killing",[1]; [9],40.1%
O=C(Cn1ccnc1[N+](=O)[O-])NCc1ccccc1,outcome,MCC-13,inactive
same,outcome,MCC-26,inactive
same,outcome,MKL-1,inactive
same,outcome,MKL-2,inactive
same,outcome,UISO,inactive
same,outcome,WaGa,inactive
same,outcome,C33A,inactive
same,outcome,CAOV3,inactive
same,outcome,CASKI,inactive
same,outcome,Es-2,inactive
same,outcome,HeLa,inactive
same,outcome,Hek293T,inactive
same,outcome,JEG-3,inactive
same,Potency,OV90,inactive
same,outcome,PA-1,inactive
same,outcome,SKOV3,inactive
same,outcome,Tov-21-G,inactive
same,outcome,Tov112D,inactive
same,"activity, negative = cell killing",[1]; [6],4.79%
same,"activity, negative = cell killing",[1]; [7],3.98%
same,"activity, negative = cell killing",[1]; [8],-20.7%
same,"activity, negative = cell killing",[1]; [9],-17.9%
CN[C@@H]1[C@@H](O)[C@@H](O[C@@H]2[C@H](O)[C@H](O[C@H]3OC(CN)=CC[C@H]3N)[C@@H](N)C[C@H]2N)OCC1(C)O (some centres undefined),outcome,MCC-13,inactive
same,outcome,MCC-26,inactive
same,outcome,MKL-1,inactive
same,outcome,MKL-2,inactive
same,outcome,UISO,inactive
same,outcome,WaGa,inactive
same,outcome,C33A,inactive
same,outcome,CAOV3,inactive
same,outcome,CASKI,inactive
same,outcome,Es-2,inactive
same,outcome,HeLa,inactive
same,outcome,Hek293T,inactive
same,outcome,JEG-3,inactive
same,Potency,OV90,inactive
same,outcome,PA-1,inactive
same,outcome,SKOV3,inactive
same,outcome,Tov-21-G,inactive
same,outcome,Tov112D,inactive
same,"activity, negative = cell killing",[1]; [6],-0.265%
same,"activity, negative = cell killing",[1]; [7],7.79%
same,"activity, negative = cell killing",[1]; [8],-24.3%
same,"activity, negative = cell killing",[1]; [9],-7.7%
C[C@@H]1CCC[C@H](C)N1,outcome,MCC-13,inactive
same,outcome,MCC-26,inactive
same,outcome,MKL-1,inactive
same,outcome,MKL-2,inactive
same,outcome,UISO,inactive
same,outcome,WaGa,inactive
same,outcome,C33A,inactive
same,outcome,CAOV3,inactive
same,outcome,CASKI,inactive
same,outcome,Es-2,inactive
same,outcome,HeLa,inactive
same,outcome,Hek293T,inactive
same,outcome,JEG-3,inactive
same,Potency,OV90,inactive
same,outcome,PA-1,inactive
same,outcome,SKOV3,inactive
same,outcome,Tov-21-G,inactive
same,outcome,Tov112D,inactive
same,"activity, negative = cell killing",[1]; [2],-13.9%
same,"activity, negative = cell killing",[1]; [3],-3.64%
same,"activity, negative = cell killing",[1]; [4],-2.57%
same,"activity, negative = cell killing",[1]; [5],-18%

# From PubChem BioAssay (NCATS)
